Molecules are shown by their SMILES. Unmarked numbers belong to inactive results. Records with an inconclusive call do not appear. The source made the active and inactive calls. Unless noted, calls follow the shape of the dose curve; as a rule, active = well fitted curve in the direction sought with a large enough effect in the repeat runs; inconclusive = weak or mixed curves; inactive = no such curve, though single readings can be large; an effect the other way counts as inactive or inconclusive.

Potency, activity change, positive = activation and max response data for nine compounds are collected here from PubChem BioAssay (Tox21).

Assay [1] is described as follows: qHTS assay to identify small molecule agonists of the hypoxia (HIF-1) signaling pathway (AID 1224846; active = well fitted activation curve with a large enough effect in the signal ratio in the repeat runs, not every such curve was filed as active; the % refers to the signal ratio). The procedure, abridged:
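Hypoxia-pathway activation was scored as increased beta-lactamase from an HRE-controlled reporter in ME-180 cells; plated at 2,000 cells per well with 0.5% dialyzed FBS, they were exposed 17 hrs to compounds and then given CCF4-AM.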

Assay [2] is described as follows: qHTS assay to identify small molecule agonists of H2AX - cell viability counter screen (AID 1224847; calls by dose curve; also: nearly all actives have a fitted effect of over 30% in size; also: potency is read from the fitted curve at half-maximal effect). Summed up:
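CHO-K1 cells plated overnight at 37C, then exposed 3 h at 37C to compounds at 15 concentrations (0.76% DMSO final). Viability by CellTiter-Glo luminescence after 30 min at room temperature.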

The nature of assay [3]: qHTS assay to identify small molecule antagonists of the estrogen related receptor (ERR) signaling pathway from Tox21 library (AID 1224848). Also: nearly all actives have a fitted effect of over 50% in size. Also: potency is read from the fitted curve at half-maximal effect. The procedure, abridged:
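Antagonist-mode screen of the Tox21 10K library in an NTP-provided ERR reporter cell line; 18 h compound exposure at 37 C, luminescence measured with ONE-Glo.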

Assay [4] can be described thus: qHTS assay to identify small molecule agonists of the estrogen related receptor (ERR) signaling pathway from Tox21 library (AID 1224849; calls by dose curve; also: nearly all actives have a fitted effect of over 15% in size). To be noted: ERR reporter cell line, ONE-Glo luciferase, 18 h; at 92.4 µM (top of the series) unless noted. The procedure, abridged:
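Six hours post-seeding at 37 C/5% CO2, ERR cells receive DMSO-solubilised compounds; after 18 h at 37 C, ONE-Glo reagent is applied and luminescence recorded.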

Assay [5] in a line: qHTS RealTime-Glo MT Cell Viability Assay in HEK293 cells - 32 hour (AID 1224868). Also: nearly all actives have a fitted effect of over 50% in size. Also: potency is read from the fitted curve at half-maximal effect. Summed up:
(§1)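 Reads taken at 0, 8, 16, 24, 32 and 40 h from the same wells. HEK293 cells (600/well) carried RealTime-Glo reagents from seeding, with compound added after a 5 h settle at 37 C.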

Assay [6] in a line: A CellTox Green Cytotoxicity Assay to monitor cytotoxicity in HEK293 cells - 0 hour (AID 1224869). Also: nearly all actives have a fitted effect of over 50% in size. Also: potency is read from the fitted curve at half-maximal effect. Summed up:
(§2)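 Seeding of HEK293 cells together with cytotoxicity dye preceded a 5 h incubation at 37 C/5% CO2. Test compounds in DMSO were then added and fluorescence monitored across 40 h.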

A short description of assay [7]: qHTS RealTime-Glo MT Cell Viability Assay in HEK293 cells - 40 hour (AID 1224874). Also: nearly all actives have a fitted effect of over 50% in size. Also: potency is read from the fitted curve at half-maximal effect. To be noted: RealTime-Glo luminescence; max response: stronger effect = lower value. Summed up: (§3)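 Tox21 screen in HEK293 using RealTime-Glo MT chemistry, with cells and reagent co-dispensed. Luminescence proportional to viable cell number was captured at intervals during 40 h compound exposure at 37 C.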

Assay [8] in a line: A CellTox Green Cytotoxicity Assay to monitor cytotoxicity in HEK293 cells - 24 hour (AID 1224875). Also: nearly all actives have a fitted effect of over 45% in size. Also: potency is read from the fitted curve at half-maximal effect. Summed up: as §2
Assay [9] in a line: A CellTox Green Cytotoxicity Assay to monitor cytotoxicity in HepG2 cells - 16 hour (AID 1224876). Also: nearly all actives have a fitted effect of over 45% in size. Also: potency is read from the fitted curve at half-maximal effect. The procedure, abridged: (§4)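 Nonlytic assay: viable cells exclude the dye, so fluorescence scales with cell death. HepG2 at 600 cells/well, compounds added after 5 h, signal read across 40 h.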
A short description of assay [10]: A CellTox Green Cytotoxicity Assay to monitor cytotoxicity in HepG2 cells - 24 hour (AID 1224878). Also: nearly all actives have a fitted effect of over 45% in size. Also: potency is read from the fitted curve at half-maximal effect. The procedure, abridged:
as §4

The nature of assay [11]: A CellTox Green Cytotoxicity Assay to monitor cytotoxicity in HepG2 cells - 40 hour (AID 1224879). Also: nearly all actives have a fitted effect of over 40% in size. Also: potency is read from the fitted curve at half-maximal effect. Summed up: as §4
A short description of assay [12]: qHTS RealTime-Glo MT Cell Viability Assay in HEK293 cells - 0 hour (AID 1224880). Also: top concentration of the series differs between compounds; nearly all actives have a fitted effect of over 45% in size. Summed up: as §3
Assay [13] is described as follows: qHTS assay to identify small molecule agonists of H2AX (AID 1224845; active = well fitted activation curve with a large enough effect in the signal ratio in the repeat runs, not every such curve was filed as active; the % refers to the signal ratio; also: potency is read from the fitted curve at half-maximal effect). Summed up: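 Phospho-H2AX Ser139 measured by HTRF (ex 320 nm; em 665 and 620 nm) after 24 hr antibody incubation. Compounds, 15 concentrations, 0.76% DMSO, were applied to CHO-K1 cells for 3hr at 37C before lysis.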
The nature of assay [14]: qHTS RealTime-Glo MT Cell Viability Assay in HepG2 cells - 24 hour (AID 1224867). Also: nearly all actives have a fitted effect of over 50% in size. The procedure, abridged:
(§5)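 HepG2 suspension premixed with RealTime-Glo reagents is plated at 600 cells per well and left 5 h at 37 C/5% CO2. Compounds in DMSO then go in, and bioluminescence reflecting viable cell number is recorded over 40 h.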

A short description of assay [15]: qHTS RealTime-Glo MT Cell Viability Assay in HepG2 cells - 40 hour (AID 1224870). Also: nearly all actives have a fitted effect of over 50% in size. The procedure, abridged: (§6)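 Real-time viability: cells seeded at 600 per well together with NanoLuc and cell-permeant prosubstrate, compounds added after 5 h incubation. Luminescence tracked at 0, 8, 16, 24, 32 and 40 h of exposure.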
A short description of assay [16]: qHTS RealTime-Glo MT Cell Viability Assay in HepG2 cells - 8 hour (AID 1224873). Also: nearly all actives have a fitted effect of over 55% in size. The procedure, abridged: as §6
Assay [17] is described as follows: qHTS RealTime-Glo MT Cell Viability Assay in HepG2 cells - 32 hour (AID 1224877). Also: nearly all actives have a fitted effect of over 55% in size. The procedure, abridged:
as §5

A short description of assay [18]: qHTS RealTime-Glo MT Cell Viability Assay in HEK293 cells - 16 hour (AID 1224872). Summed up: as §1
Assay [19] can be described thus: A CellTox Green Cytotoxicity Assay to monitor cytotoxicity in HEK293 cells - 40 hour (AID 1224871). Also: nearly all actives have a fitted effect of over 45% in size. Also: potency is read from the fitted curve at half-maximal effect. The procedure, abridged:
as §2
% is scaled to controls: 0 for no effect and ±100 for the full control effect.

With `CCN(CC)c1ccc2c(-c3ccccc3C(=O)O)c3ccc(=[N+](CC)CC)cc-3oc2c1`, the Potency result in assay [1] and in [12] was “inactive” in each case. In addition, the Potency in assay [2] was 40.1 µM (active); in assay [3], 27.3 µM (active); in assay [5], 21.9 µM (active); in [6], 21.9 µM (active); in assay [7], 24.5 µM (active); in assay [8], 24.5 µM (active). For the same compound, the Potency is 24.5 µM (active) in assay [9], 21.9 µM (active) in assay [10] and 24.5 µM (active) in assay [11]. For the same compound, the activity change, positive = activation in assay [4] was -49.3%.

For `COc1ccc(S(=O)(=O)N2C(=O)[C@@](c3ccccc3OC)(N3C[C@H](O)C[C@H]3C(=O)N(C)C)c3cc(Cl)ccc32)c(OC)c1`, the Potency entry in [1], in [6], in assay [9], in assay [10], in [11] and in assay [12] was “inactive” each time. Further, the Potency in assay [5] and in assay [7] was 49 µM (active) throughout.

Take `CCCOC(C(=O)OC1CCN(C)CC1)(c1ccccc1)c1ccccc1`: the Potency result in assay [13], in assay [1], in [2], in assay [14], in assay [6] and in assay [15] was “inactive” in each case. The Potency entry in assay [16], in assay [17] and in assay [12] was “inactive” each time. The activity change, positive = activation in assay [4] was -25.8% [at 42.5 µM]. The results for the Potency in assay [9], in assay [10] and in assay [11] were 19 µM (active), 23.9 µM (active) and 23.9 µM (active), respectively.

As to `C[C@H]1C[C@H]2[C@@H]3CCC4=CC(=O)C=C[C@]4(C)[C@@]3(Cl)[C@@H](O)C[C@]2(C)[C@@]1(O)C(=O)CO`, the Potency result in [2], in assay [14], in assay [5], in assay [6], in [15] and in assay [8] was “inactive” each time. Moreover, the Potency entry in assay [9], in assay [17], in [10] and in [11] was “inactive” in each case. Also, in [3], the Potency was 26.6 µM (active). The activity change, positive = activation in assay [4] is -28.8% [at 42.5 µM]. For the same compound, in [7], the max response was -22.6%.

Regarding `C[C@H](CCC(=O)O)[C@H]1CC[C@H]2[C@@H]3CC[C@@H]4C[C@H](O)CC[C@]4(C)[C@H]3C[C@H](O)[C@]12C`, the Potency entry in [14], in assay [6], in [15], in [18], in [16] and in assay [9] was “inactive” in each case. Also, the Potency entry in [17], in assay [10], in [11] and in [12] was “inactive” in each case. The max response in assay [7] is -23.1%.

`COc1cc(C(=O)OCCCN2CCCN(CCCOC(=O)c3cc(OC)c(OC)c(OC)c3)CC2)cc(OC)c1OC`: the Potency result in assay [13], in [1], in [2], in assay [3], in assay [14] and in assay [6] was “inactive” in each case. The Potency result in assay [15], in assay [16], in [9], in [17] and in [12] was “inactive” each time. In addition, the activity change, positive = activation in assay [4] was -15% [at 42.5 µM]. For the same compound, the Potency in [5] is 9.52 µM (active); in assay [7], 9.52 µM (active); in assay [11] it was 23.9 µM (active).

For `C=CC(=O)OCCOc1ccccc1`, the Potency entry in [3], in assay [5], in assay [6], in [15], in assay [19] and in [18] was “inactive” in each case. Besides, the Potency entry in [8], in [17], in assay [10] and in assay [11] was “inactive” throughout. Also, the activity change, positive = activation in [4] was 46.4% (active). In addition, the max response in assay [7] is 2.45%.

For the compound `CCCCCCCCCCCCCCCCOS(=O)(=O)O`, the Potency result in assay [13], in assay [1], in assay [14], in assay [5], in assay [15] and in [16] was “inactive” each time. Besides, the Potency result in assay [17] and in assay [12] was “inactive” in each case. Besides, the activity change, positive = activation in assay [4] was -16% [at 42.5 µM]. In addition, the Potency in [19] was 21.3 µM (active). For the same compound, the max response in assay [7] is -27.5%.

Regarding `C=CC(=O)OCCOCCOC(=O)C=C`, the Potency in assay [13] is 56.9 µM (active); in [5], 34.8 µM (active); in assay [7], 31 µM (active); in [11] it was 49.2 µM (active). Also, the Potency entry in assay [3], in assay [6], in assay [9] and in assay [12] was “inactive” each time. Moreover, the activity change, positive = activation in assay [4] was -74.8% (active).
